Read-out in assay [1]: Macrophage colony-stimulating factor (MCSF), CSF1 (gene 1435)
The experiment in a line: BSK_LPS_MCSF: BioMAP Diversity Plus: LPS Assay for Macrophage colony-stimulating factor (MCSF) Biomarker Activity (AID 2283083). As to conditions: primary human HUVEC with PBMC; actives raise or lower the signal. The method, boiled down:
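HUVEC + PBMC co-culture (human primary), 24 h post-dose; M-CSF by ELISA; gain/loss of signal fitted bidirectionally vs DMSO baseline.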

Read-out in assay [2]: Tissue Factor, F3 (gene 2152)
Put plainly: BSK_LPS_TissueFactor: BioMAP Diversity Plus: LPS Assay for Tissue Factor Biomarker Activity (AID 2283084). As to conditions: primary human HUVEC with PBMC; actives raise or lower the signal. The method, boiled down:
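HUVEC/PBMC co-culture, LPS-activated; CD142 ELISA read 24 h post-dose; bidirectional curve fit vs DMSO negative control.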

Read-out in assay [3]: Tumor necrosis factor (Homo sapiens) (UniProt P01375)
Put plainly: BSK_LPS_TNFa: BioMAP Diversity Plus: LPS Assay for Tumour Necrosis Factor alpha (TNFa) Biomarker Activity (AID 2283085).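 For AC50: TNFa protein level quantified by ELISA in the co-culture.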 As to conditions: primary human HUVEC with PBMC; actives raise or lower the signal. The essentials:
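TNFa was quantified by ELISA in LPS-activated co-cultures of human endothelial cells and PBMC, 24 h post-dosing. Both increases and decreases versus DMSO were fitted.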

Read-out in assay [4]: Vascular cell adhesion molecule 1 (VCAM1), VCAM1 (gene 7412)
The experiment in a line: BSK_LPS_VCAM1: BioMAP Diversity Plus: LPS Assay for Vascular cell adhesion molecule 1 (VCAM1) Biomarker Activity (AID 2283086). As to conditions: primary human HUVEC with PBMC; actives raise or lower the signal. The essentials: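 VCAM-1 quantified by ELISA in an LPS-activated co-culture of human endothelial cells and peripheral blood mononuclear cells, read 24 h post-treatment. Fitted in both directions versus DMSO; parallel SRB staining flags overt cytotoxicity.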

Read-out in a further assay: CD38, CD38 (gene 952)
The experiment in a line: BSK_SAg_CD38: BioMAP Diversity Plus: SAg Assay for CD38 Biomarker Activity (AID 2283087). As to conditions: primary human HUVEC with PBMC; actives raise or lower the signal. The method, boiled down:
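CD38 quantified by ELISA (fluorescence) in a superantigen-activated endothelial cell–PBMC co-culture at 24 h post-dose. Activity fitted in both directions relative to DMSO; parallel SRB and Alamar Blue cytotoxicity read-outs.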

Read-out in the next assay: CD40, CD40 (gene 958)
The experiment in a line: BSK_SAg_CD40: BioMAP Diversity Plus: SAg Assay for CD40 Biomarker Activity (AID 2283088). As to conditions: primary human HUVEC with PBMC; actives raise or lower the signal. The method, boiled down:
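HUVEC/PBMC co-culture, 24 h post-dose; CD40 by ELISA, fluorescence intensity; bidirectional fit vs DMSO negative control.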

Read-out in another assay: CD69, CD69 (gene 969)
Put plainly: BSK_SAg_CD69: BioMAP Diversity Plus: SAg Assay for CD69 Biomarker Activity (AID 2283089).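 For AC50: cell surface CD69 protein quantified by ELISA with fluorescence detection.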 As to conditions: primary human HUVEC with PBMC; actives raise or lower the signal. The method, boiled down: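 Endothelial/PBMC co-culture; chemical added; 24 h incubation; CD69 ELISA with fluorescence detection; bidirectional fit vs DMSO.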

Read-out in assay [5]: Monocyte Chemoattractant Protein-1 (MCP1), CCL2 (gene 6347)
Put plainly: BSK_SAg_MCP1: BioMAP Diversity Plus: SAg Assay for Monocyte Chemoattractant Protein-1 (MCP1) Biomarker Activity (AID 2283090). As to conditions: primary human HUVEC with PBMC; actives raise or lower the signal. The essentials: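 Values derive from bidirectional fitting of ELISA-measured MCP1 against DMSO controls. Readings were taken 24 h after dosing human vascular endothelial cells co-cultured with peripheral blood mononuclear cells under superantigen stimulation.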

Read-out in assay [6]: E-selectin (Homo sapiens) (UniProt P16581)
The experiment in a line: BSK_SAg_Eselectin: BioMAP Diversity Plus: SAg Assay for Eselectin Biomarker Activity (AID 2283091). As to conditions: primary human HUVEC with PBMC; actives raise or lower the signal. The essentials:
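E-selectin ELISA readout at 24 h post-dosing in human umbilical vein endothelial cell/PBMC co-culture; gain or loss of signal fitted relative to DMSO baseline.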

Read-out in assay [7]: Monokine induced gamma interferon (MIG), CXCL9 (gene 4283)
Put plainly: BSK_SAg_MIG: BioMAP Diversity Plus: SAg Assay for Monokine induced gamma interferon (MIG) Biomarker Activity (AID 2283092). As to conditions: primary human HUVEC with PBMC; actives raise or lower the signal. The method, boiled down: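 Measures CXCL9 protein by ELISA in a human vascular primary-cell co-culture (umbilical vein endothelium with PBMC) 24 h after chemical addition. Activity is scored up or down from the DMSO control.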

Assay [8] in a line: BSK_SAg_PBMCCytotoxicity: PBMC Cytotoxicity Assessment in the BioMAP Diversity Plus: SAg Assay (AID 2283093).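 Note: fitted both ways against DMSO so a hit may be loss or gain of signal.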 As to conditions: primary human HUVEC with PBMC. The method, boiled down:
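PBMC viability by Alamar Blue reduction, fluorescence read at 546/580 nm after 6 h dye exposure. Cells were dosed 1 h before SEB plus TSST-1 activation (20 ng/mL final each), then held 90 h; endothelial/PBMC human co-culture.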

Read-out in assay [9]: Interleukin-8 (IL8), CXCL8 (gene 3576)
The experiment in a line: BSK_SAg_IL8: BioMAP Diversity Plus: SAg Assay for Interleukin-8 (IL8) Biomarker Activity (AID 2283094). As to conditions: primary human HUVEC with PBMC; actives raise or lower the signal. The method, boiled down: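 ELISA readout of IL-8 from a superantigen-activated endothelial/PBMC primary human co-culture, taken 24 h post-dosing and fitted in both directions against DMSO; parallel SRB total-protein staining flags overt cytotoxicity.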

A short description of assay [10]: BSK_SAg_Proliferation: Cell Proliferation Assessment in the BioMAP Diversity Plus: SAg Assay (AID 2283095).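 Note: relative cell number as total protein by SRB absorbance in sub-confluent culture.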 As to conditions: primary human HUVEC with PBMC. The method, boiled down: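 Relative cell number in the endothelial cell/PBMC co-culture was quantified at 96 h by SRB staining (0.1% SRB, 10% TCA fixation, read at 560 nm). Curves were fitted in both directions relative to DMSO baseline.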

A short description of assay [11]: BSK_SAg_SRB: Viability Assessment in the BioMAP Diversity Plus: SAg Assay (AID 2283096).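 Note: cells read one day after compound addition; hits may be either gain or loss of signal compared with DMSO.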 As to conditions: primary human HUVEC with PBMC. The essentials: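 Compounds were added to a human vascular co-culture of umbilical vein endothelium and PBMC. After 24 h, parallel cultures were fixed with 10% TCA, stained with 0.1% sulforhodamine B and read at 560 nm. Gain or loss of signal was fitted relative to DMSO.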

Several values for one entry are separate records, joined by “and”; a condition that tells them apart may be missing. Identical values can stand only once. The source holds several records for some structures; these can differ, active in one and inactive in another. Activity calls are given as the source filed them. Rule for the calls: active = hit-call score of the fitted dose curve at least 0.9, where 1 is the maximum; inactive = score below 0.9.

Data on nine compounds can be found in PubChem BioAssay (EPA / NIEHS).

Chain of Tumor necrosis factor (Homo sapiens) (P01375 whole entry, looked up): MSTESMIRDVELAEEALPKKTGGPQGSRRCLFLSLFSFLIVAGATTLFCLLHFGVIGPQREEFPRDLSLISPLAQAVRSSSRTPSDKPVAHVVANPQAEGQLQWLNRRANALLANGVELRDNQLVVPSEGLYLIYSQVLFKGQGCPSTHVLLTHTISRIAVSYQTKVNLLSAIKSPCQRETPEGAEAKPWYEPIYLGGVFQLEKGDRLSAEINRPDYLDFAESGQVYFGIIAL
Chain of E-selectin (Homo sapiens) (P16581 whole entry, looked up): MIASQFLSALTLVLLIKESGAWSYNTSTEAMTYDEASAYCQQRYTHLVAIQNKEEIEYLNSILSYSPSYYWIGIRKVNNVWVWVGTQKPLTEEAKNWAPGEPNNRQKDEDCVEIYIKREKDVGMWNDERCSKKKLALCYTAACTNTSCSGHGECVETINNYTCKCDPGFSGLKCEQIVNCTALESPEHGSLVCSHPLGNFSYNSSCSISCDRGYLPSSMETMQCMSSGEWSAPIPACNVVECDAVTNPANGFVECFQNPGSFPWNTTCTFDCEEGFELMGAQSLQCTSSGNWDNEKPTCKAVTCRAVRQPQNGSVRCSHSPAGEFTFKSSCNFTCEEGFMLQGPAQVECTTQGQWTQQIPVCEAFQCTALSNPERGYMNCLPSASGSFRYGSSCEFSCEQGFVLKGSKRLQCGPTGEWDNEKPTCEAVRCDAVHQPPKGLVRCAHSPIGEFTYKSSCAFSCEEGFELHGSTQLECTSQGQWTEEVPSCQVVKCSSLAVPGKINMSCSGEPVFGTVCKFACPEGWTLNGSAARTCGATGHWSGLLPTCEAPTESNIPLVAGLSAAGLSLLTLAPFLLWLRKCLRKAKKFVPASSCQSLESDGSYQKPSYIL

What is called AC50 is the midpoint of the concentration-response curve, whichever way the signal moves. Consider `OCc1c[nH]c2ccccc12`, for which the half-maximal activity concentration (AC50) is 3.97 µM (active) in [1]; 20 µM (active) with CD40, CD40 (gene 958); 48.1 nM (active) in assay [9]; 31.1 µM (active) in assay [10]. Besides, the outcome was “inactive” in [2]; “inactive” in [3]; “inactive” in assay [4]; “inactive” in the assay with CD38, CD38 (gene 952); “inactive” with CD69, CD69 (gene 969); “inactive” in assay [5]. The outcome in assay [6], in assay [7], in assay [8] and in assay [11] was inactive.

In the case of `Cc1nccn1-c1ccc(Sc2cccc(C3(C(N)=O)CCOCC3)c2)cc1`, the outcome in [1], in [2], in assay [3], in [7], in assay [8] and in assay [11] was inactive. Besides, the AC50 was 6.8 µM (active) in assay [4]; 5.57 µM (active) in the assay with CD38, CD38 (gene 952); 4.56 µM (active) in the assay with CD40, CD40 (gene 958); 6.87 µM (active) with CD69, CD69 (gene 969); 6.58 µM (active) in [5]; 8.95 µM (active) in assay [6]. The concentration at half-maximal activity (AC50) in assay [9] is 5420 nM (active); in assay [10], 5.48 µM (active).

For the compound `OC(O)(C(F)C(O)(O)C(F)(F)F)C(F)(F)F`, the outcome in assay [1] is “inactive”; in assay [2], “inactive”; in [4], “inactive”; with CD40, CD40 (gene 958) it was “inactive”; with CD69, CD69 (gene 969) it was “inactive”; in [5], “inactive”. Also, the outcome in [6], in [7], in assay [8], in [9] and in assay [11] was inactive. In addition, the AC50 in assay [2] is 308 nM (active); in [3], 4 µM (active) and 13.3 µM (active); in the assay with CD38, CD38 (gene 952), 16.6 µM (active) and 18.1 µM (active); in [10], 30 µM (active).

In the case of `NC(=O)N1c2ccccc2C=Cc2ccccc21`, the outcome in assay [1] is “inactive”; in assay [2], “inactive”; in assay [3], “inactive”; in assay [4], “inactive”; with CD38, CD38 (gene 952), “inactive”; in the assay with CD40, CD40 (gene 958), “inactive”. The outcome with CD69, CD69 (gene 969) was “inactive”; in [5], “inactive”; in [6], “inactive”; in [7], “inactive”; in [8] it was “inactive”; in assay [9], “inactive”. Besides, the outcome in assay [10] and in assay [11] was inactive.

`OC[C@H]1O[C@@H]2O[C@H]3[C@H](O)[C@@H](O)[C@@H](O[C@H]4[C@H](O)[C@@H](O)[C@@H](O[C@H]5[C@H](O)[C@@H](O)[C@@H](O[C@H]6[C@H](O)[C@@H](O)[C@@H](O[C@H]7[C@H](O)[C@@H](O)[C@@H](O[C@H]1[C@H](O)[C@H]2O)O[C@@H]7CO)O[C@@H]6CO)O[C@@H]5CO)O[C@@H]4CO)O[C@@H]3CO`: the outcome was “inactive” in assay [1]; “inactive” in assay [2]; “inactive” in [3]; “inactive” in assay [4]; “inactive” with CD38, CD38 (gene 952); “inactive” in the assay with CD40, CD40 (gene 958). In addition, the outcome with CD69, CD69 (gene 969) is “inactive”; in [5], “inactive”; in [6], “inactive”; in assay [7] it was “inactive”; in assay [8], “inactive”; in [9] it was “inactive”. Also, the result in assay [10] and in assay [11] was inactive.

`S=P(N1CC1)(N1CC1)N1CC1`: the outcome in [1] was “inactive”; in assay [2], “inactive”; in assay [3] it was “inactive”; in assay [4], “inactive”; with CD38, CD38 (gene 952) it was “inactive”; with CD40, CD40 (gene 958), “inactive”. For the same compound, the outcome with CD69, CD69 (gene 969) is “inactive”; in assay [5], “inactive”; in assay [6] it was “inactive”; in [7], “inactive”; in assay [8], “inactive”; in assay [9], “inactive”. The result in [11] was inactive. In addition, the half-maximal activity concentration (AC50) in [10] is 4.15 µM (active).

Take `OC(Cn1cncn1)(Cn1cncn1)c1ccc(F)cc1F`: the outcome in assay [1] is “inactive”; in [2], “inactive”; in [3] it was “inactive”; in [4], “inactive”; in the assay with CD38, CD38 (gene 952), “inactive”; with CD40, CD40 (gene 958), “inactive”. Moreover, the outcome is “inactive” with CD69, CD69 (gene 969); “inactive” in assay [5]; “inactive” in assay [6]; “inactive” in assay [7]; “inactive” in assay [8]; “inactive” in [9]. The outcome in assay [10] and in assay [11] was inactive.

On to `C[Si](C)(C)C(F)(F)C(F)(F)C(F)(F)F`, for which the outcome in assay [1] is “inactive”; in [2], “inactive”; in assay [3], “inactive”; in assay [4], “inactive”; with CD38, CD38 (gene 952) it was “inactive”; in the assay with CD40, CD40 (gene 958) it was “inactive”. Besides, the outcome is “inactive” with CD69, CD69 (gene 969); “inactive” in assay [5]; “inactive” in [6]; “inactive” in [7]; “inactive” in assay [8]; “inactive” in assay [9]. Moreover, the outcome in [10] and in assay [11] was inactive.

Consider `O=C(O)c1cccc(C[C@@H]2COc3ccc(OCc4nc5cc(F)ccc5s4)cc3[C@@H]2O)c1`, for which the outcome in assay [1] was “inactive”; in [2], “inactive”; in assay [3], “inactive”; in assay [4], “inactive”; with CD38, CD38 (gene 952), “inactive”; in the assay with CD40, CD40 (gene 958), “inactive”. Also, the outcome was “inactive” with CD69, CD69 (gene 969); “inactive” in [5]; “inactive” in [6]; “inactive” in assay [7]; “inactive” in assay [8]; “inactive” in [9]. Besides, the outcome in assay [10] and in [11] was inactive.
